Our source for the composite z-score values is PubChem BioAssay.

The structures appear in SMILES notation.

One assay concerns Human papillomavirus type 1a E7 protein (residues 1-88). Description: HPV1a E7 small-molecule binders, primary screen, biochemical, small-molecule microarray, residues 1-88, 635 nm (AID 1129). To be noted: small-molecule microarray binding, fluorescence 635 nm; higher = more signal.
Turning to `O=C1C=C(c2ccccc2)C(=O)c2ccc([C@H]3Oc4ccccc4S(=O)(=O)N4CCC[C@@H]34)cc21`, the composite z-score was -0.315.
Same read-out and setting: then `Cc1ccc(S[C@]2(C(=O)NCC(F)(F)F)CC(=O)N(C3CCCCC3)[C@@H]2c2ccc(CO)cc2I)cc1`, with 1.21; and `COc1ccc(C#Cc2ccc3c(c2)[C@]2(C(=O)N3)[C@H](c3ccc(O)cc3)N3[C@H](c4ccccc4)[C@H](c4ccccc4)OC(=O)[C@H]3[C@@H]2C(=O)O)cc1`, with 1.06.
For the compound `COC(=O)[C@@]1(Cc2ccc(OC)cc2)[C@@H]2C(=CC(=O)[C@H]2CC(=O)C(=O)N(C)C)CN1C(=O)c1ccccc1`, the composite z-score came to 1.23.
Consider `CCOC(=O)c1ccc(NC(=O)O[C@H]2[C@H](OC(=O)Nc3ccc4c(c3)OCO4)[C@H](OC(=O)Nc3ccc4c(c3)OCO4)[C@@H](OC)O[C@@H]2CO)cc1`, for which the composite z-score worked out at 1.26.
Take `C=CCN1Cc2ccccc2[C@H]2OC(c3ccc(OCCCO)cc3)=N[C@@]2(CC=C)C1=O`: the composite z-score was 1.23.
`CN(C)CCCNC(=O)[C@@]1(C)c2ccccc2C(=O)N(Cc2ccccc2)[C@H]1c1ccc(CO)cc1` returned a composite z-score of -1.49.
In turn, `CCCCCCCCCCC(O)C1C=CC2C(=O)N(C)C(=O)C2N1NC(=O)OC(C)(C)C` (centres undefined) yielded a composite z-score of 0.995.

The next assay deals with Focal adhesion kinase 1 (Homo sapiens) (UniProt Q05397). Description: small-molecule microarray binders of FAK, primary screen, biochemical, 635/667 nm fluorescence, BSA, DTT (AID 1130).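 Further: composite of spot emission at 667 nm and signal to noise over triplicate slides.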 The settings on record: PTK2 binding, 635 nm fluorescence, higher = more signal.
Chain of Focal adhesion kinase 1 (Homo sapiens) (Q05397 whole entry, looked up): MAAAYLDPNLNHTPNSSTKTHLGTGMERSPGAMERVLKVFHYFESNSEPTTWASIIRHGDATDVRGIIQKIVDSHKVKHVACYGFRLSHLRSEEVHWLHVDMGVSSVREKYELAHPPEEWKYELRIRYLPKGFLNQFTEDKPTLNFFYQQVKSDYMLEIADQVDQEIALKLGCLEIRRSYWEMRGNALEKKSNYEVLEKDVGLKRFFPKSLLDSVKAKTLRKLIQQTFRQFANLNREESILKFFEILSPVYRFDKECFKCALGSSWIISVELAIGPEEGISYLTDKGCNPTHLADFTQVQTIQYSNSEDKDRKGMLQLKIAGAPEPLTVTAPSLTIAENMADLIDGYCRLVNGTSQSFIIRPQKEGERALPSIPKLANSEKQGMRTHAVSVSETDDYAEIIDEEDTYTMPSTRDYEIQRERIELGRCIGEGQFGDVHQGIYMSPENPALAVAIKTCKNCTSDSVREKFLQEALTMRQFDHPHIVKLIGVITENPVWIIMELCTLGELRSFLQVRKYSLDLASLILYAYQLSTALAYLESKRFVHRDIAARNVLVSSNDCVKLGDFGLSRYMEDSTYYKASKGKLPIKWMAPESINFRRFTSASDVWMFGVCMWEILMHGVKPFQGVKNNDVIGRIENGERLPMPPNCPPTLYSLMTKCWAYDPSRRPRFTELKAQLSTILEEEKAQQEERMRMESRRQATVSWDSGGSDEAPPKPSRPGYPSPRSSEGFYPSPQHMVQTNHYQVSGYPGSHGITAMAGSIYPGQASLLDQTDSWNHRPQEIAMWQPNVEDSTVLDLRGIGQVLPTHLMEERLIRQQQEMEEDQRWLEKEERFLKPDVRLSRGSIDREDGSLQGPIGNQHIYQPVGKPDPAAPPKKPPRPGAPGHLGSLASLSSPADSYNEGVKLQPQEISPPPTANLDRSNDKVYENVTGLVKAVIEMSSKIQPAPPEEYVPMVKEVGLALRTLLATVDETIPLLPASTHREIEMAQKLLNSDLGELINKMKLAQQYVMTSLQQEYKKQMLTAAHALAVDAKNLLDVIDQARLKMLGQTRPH
`CN1C(=O)C2C=CC(C(O)C#Cc3ccccc3)N(Nc3ccccc3)C2C1=O` (centres undefined) gave a composite z-score of 0.884.
`CN(C)c1ccc(C(O)C2C=CC3C(=O)N(c4ccccc4)C(=O)C3N2Nc2ccc([N+](=O)[O-])cc2)cc1` (centres undefined) returned a composite z-score of -0.165.
For `CN(C)C(=O)[C@@]1(Cc2ccccc2CN=[N+]=[N-])N=C(c2ccc(OCCCO)cc2)O[C@H]1c1ccccc1CN=[N+]=[N-]`, the composite z-score stood at 0.419.
Compound `O=C1OCC=C[C@H]2OC34C=CCN(Cn5nnc6ccccc65)C(=O)[C@H]3N(CCCO)C(=O)[C@@H]4[C@@H]12` (some centres undefined) registered a composite z-score of -0.506.
In the case of `C[N+](C)(C)CCCCCCNC(=O)[C@H]1C[C@H]2C(=O)N[C@@H](Cc3ccccc3)C(=O)N2[C@H]1c1ccc(O)cc1`, the composite z-score is -0.208.
`COCCOC(=O)N1C(=O)[C@@]2(c3cc(C#CCCO)ccc31)[C@H](C(=O)Nc1nc3ccccc3s1)[C@H]1C(=O)O[C@H](c3ccccc3)[C@H](c3ccccc3)N1[C@@H]2c1ccccc1OCCO` returned a composite z-score of 0.764.
As for `COc1cc2c(cc1OC)CN(C(=O)[C@@H]1[C@H]3C(=O)O[C@H](c4ccccc4)[C@H](c4ccccc4)N3[C@H](c3ccc(OCCO)cc3)[C@@]13C(=O)Nc1ccc(C#CC4(O)CCCCCC4)cc13)CC2`, the composite z-score is -0.226.
Same read-out and setting: then `COc1cc(CO)cc(I)c1O[C@H]1C=C(C(=O)NCCO)C[C@@H](NCc2ccc(F)cc2)[C@@H]1O`, with -0.123; and `[N-]=[N+]=NCc1ccccc1C[C@@]1(C(=O)NCc2ccccc2)N=C(c2ccc(OCCCO)cc2)O[C@@H]1c1ccccc1N=[N+]=[N-]`, with 0.0861; and `O=C(CS)NCCCCCNC(=O)[C@@H]1C[C@@H]2C(=O)N3CCC[C@H]3C(=O)N2[C@@H]1c1cccc(OCCO)c1`, with 0.515.
Turning to `C=C(C)c1cc2c(c(CCCCCC)n1)[Si](C(C)C)(C(C)C)OC2`, the composite z-score was -0.534.
On to `CCCCC(O)C1C=CC2C(=O)N(c3ccccc3)C(=O)C2N1Nc1ccc(C(C)C)cc1` (centres undefined), for which the composite z-score was determined as 0.536.
As to `COCCOC(=O)N1C(=O)[C@@]2(c3cc(C#CC4=CCCCC4)ccc31)[C@H](c1ccc(OCCO)cc1)N1[C@H](c3ccccc3)[C@H](c3ccccc3)OC(=O)[C@H]1[C@@H]2C(=O)N1CCN(c2ncccn2)CC1`, the composite z-score was found to be 0.067.
For `C=C(COC)/C(=C/C[C@H](OC(C)=O)c1ccc(OCCO)cc1)c1cc(C(=O)OC)ccc1OC`, the composite z-score was found to be 0.514.
As for `CC1CC/C=C\[C@H]2OC34C=CCN(c5ccc(Cl)cc5)C(=O)[C@H]3N(CCCCCO)C(=O)[C@]4(C)C2C(=O)O1` (some centres undefined), the composite z-score was -0.857.
On to `CN1C(=O)C2C=CC(C(O)c3cccc(O)c3)N(Nc3ccccc3)C2C1=O` (centres undefined), for which the composite z-score amounted to 0.214.
Compound `O=C1NC(=O)C2C1C=CC(C(O)c1c(F)cccc1Cl)N2Nc1ccc(Cl)cc1Cl` (centres undefined) had a composite z-score of 1.6.
Compound `COc1ccc([Si](C)(C)[C@@H]2[C@@H](CCO)O[C@]3(C(=O)N(Cc4ccc(N5CCCCC5=O)cc4)c4ccccc43)[C@H]2C)cc1` had a composite z-score of -0.0284.
Compound `C=CCC(OC(C)=O)[C@@H]1[C@@H](N(Cc2cc3ccccc3o2)C(=O)c2ccc(C)cc2)c2cc(OCCCO)ccc2N1C(=O)Cc1ccc(OC)cc1` (some centres undefined) registered a composite z-score of 0.0903.
The compound `CCOc1cc(C(O)C2C=CC3C(=O)N(C)C(=O)C3N2Nc2ccccc2)ccc1O` (centres undefined) displayed a composite z-score of 0.327.
In the case of `O=C(CS)NCCCCCCNC(=O)[C@H]1C[C@H]2C(=O)N[C@@H](Cc3ccccc3)C(=O)N2[C@H]1c1ccc(O)cc1`, the composite z-score amounted to 0.904.
Turning to `CC(c1ccccc1)C(O)C1C=CC2C(=O)N(c3ccccc3)C(=O)C2N1Nc1ccc([N+](=O)[O-])cc1` (centres undefined), the composite z-score amounted to 0.605.
With `COc1ccccc1CN1C(=O)c2ccccc2[C@@]2(Cc3ccccc3N(CC(F)(F)F)C2=O)[C@@H]1c1ccc(CO)cc1`, the composite z-score amounted to 0.205.
`COC(=O)C(CC#Cc1ccc2c(c1)[C@]1(C(=O)N2)[C@H](C(=O)N2CCN(c3ncccn3)CC2)[C@H]2C(=O)O[C@H](c3ccccc3)[C@H](c3ccccc3)N2[C@@H]1c1ccc(OCCO)cc1)C(=O)OC` yielded a composite z-score of 0.179.
Compound `[N-]=[N+]=Nc1ccccc1[C@@H]1OC(c2ccc(OCCCO)cc2)=N[C@]1(Cc1ccccc1)C(=O)NCC(O)CO` (some centres undefined) had a composite z-score of 0.587.
On the same count and under the same terms, then `Cc1cc(C)c(C(O)C2C=CC3C(=O)NC(=O)C3N2Nc2ccc(Cl)cc2Cl)c(C)c1` (centres undefined), with 0.941; and `COC(=O)c1c2oc(c1C(=O)OC)C(=O)N(Cc1ccccc1)Cc1cn(nn1)C[C@H](Cc1ccccc1)NC(=O)N[C@H](CO)CC2`, with -0.0924.
On the same count and under the same terms, then `C=CCNC(=O)[C@H]1[C@@H]2C(=O)O[C@@H](c3ccccc3)[C@@H](c3ccccc3)N2[C@@H](c2ccc(O)cc2)[C@]12C(=O)N(C(=O)OCCOC)c1ccccc12`, with 0.484.
The same measure, in the same setting: then `O=C1C=C(c2ccccc2)C(=O)c2ccc([C@H]3Oc4ccccc4S(=O)(=O)N4CCC[C@@H]34)cc21`, with -0.29.
In turn, `Cc1ccc(S[C@]2(C(=O)NCC(F)(F)F)CC(=O)N(C3CCCCC3)[C@@H]2c2ccc(CO)cc2I)cc1` yielded a composite z-score of 0.543.
The same measure, in the same setting: to `COc1ccc(C#Cc2ccc3c(c2)[C@]2(C(=O)N3)[C@H](c3ccc(O)cc3)N3[C@H](c4ccccc4)[C@H](c4ccccc4)OC(=O)[C@H]3[C@@H]2C(=O)O)cc1` belongs 0.324; to `COC(=O)[C@@]1(Cc2ccc(OC)cc2)[C@@H]2C(=CC(=O)[C@H]2CC(=O)C(=O)N(C)C)CN1C(=O)c1ccccc1`, 0.242.
On to `CCOC(=O)c1ccc(NC(=O)O[C@H]2[C@H](OC(=O)Nc3ccc4c(c3)OCO4)[C@H](OC(=O)Nc3ccc4c(c3)OCO4)[C@@H](OC)O[C@@H]2CO)cc1`, for which the composite z-score was 0.812.
In turn, `C=CCN1Cc2ccccc2[C@H]2OC(c3ccc(OCCCO)cc3)=N[C@@]2(CC=C)C1=O` registered a composite z-score of 1.12.
In the case of `CN(C)CCCNC(=O)[C@@]1(C)c2ccccc2C(=O)N(Cc2ccccc2)[C@H]1c1ccc(CO)cc1`, the composite z-score was -0.3.
Take `CCCCCCCCCCC(O)C1C=CC2C(=O)N(C)C(=O)C2N1NC(=O)OC(C)(C)C` (centres undefined): the composite z-score was determined as 0.723.
